Source: PubChem BioAssay AID1117283 (Broad Institute, 2014)
Results with a measured potency or affinity are listed apart. Active and inactive are the calls of the source.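 The calls were made as follows: active = fluorescent signal decreased by at least 40%; inconclusive = no clear call, values can overlap the other calls; inactive = the rest, including activity opposite to the expected direction.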

Assay: inhibition of fibronectin matrix deposition – AH1F cells, Alexa488-fibronectin fluorescence, cherry-pick, set 2, dose response (AID 1117283);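 also: AH1F fibroblasts given Alexa488-labelled fibronectin at 24 nM final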
Details: AH1F fibroblasts, overnight; series mostly up to 35 µM; activity change, negative = inhibition: at the top concentration
For `CN(C)c1ccc(-c2ccnc3c2CC(C)(C(=O)NCC2CC2)O3)cc1` (configuration not stated), the “activity change, negative = inhibition” value was 10.7% (inactive). For `Fc1cnc(N2CCN(c3ccccc3)CC2)nc1N1CCN(c2ccccc2)CC1`, the “activity change, negative = inhibition” value was 4.07% (inactive). In the case of `CO[C@H]1CN(C)C(=O)c2ccc(NC(=O)c3ccc(-c4ccccc4)cc3)cc2OC[C@@H](C)NC[C@H]1C`, the “activity change, negative = inhibition” value is reported as 2.37% (inactive). With `COc1ccccc1CC(=O)OC(C)C(=O)Nc1ccc(S(=O)(=O)N2CCCCC2)cc1` (configuration not stated) the “activity change, negative = inhibition” value was 10.7% (inactive). For `Cc1ccc(NC(=O)COC(=O)c2cc(Cl)ccc2[N+](=O)[O-])c(C)c1`, the “activity change, negative = inhibition” value was -7.04% (inactive). In the case of `CO[C@@H]1CN(C)C(=O)c2ccc(NC(=O)c3ccc(-c4ccccc4)cc3)cc2OC[C@H](C)NC[C@H]1C`, the “activity change, negative = inhibition” value is reported as 9.78% [at 30 µM] (inactive). In the case of `COCC(=O)Nc1ccc2c(c1)C(=O)N(C)[C@H]1CC[C@H](CC(=O)NCc3ccccc3Cl)O[C@H]1CO2`, the “activity change, negative = inhibition” value is reported as -9.35% (inactive). For `N#Cc1ccc(-c2ccc3c(c2)[C@H]2[C@H](CCN2S(=O)(=O)c2cccc(F)c2)[C@@H](CO)N3)cc1`, the “activity change, negative = inhibition” value was 8.8% (inactive). In the case of `OC(CNC1CCCc2ccccc21)COc1c(Cl)cccc1Cl` (configuration not stated), the “activity change, negative = inhibition” value is reported as 1.93% (inactive). With `CO[C@H]1CN(C)C(=O)c2ccc(NC(=O)Nc3ccc(Cl)c(Cl)c3)cc2OC[C@H](C)NC[C@@H]1C` the “activity change, negative = inhibition” value was -11% (inactive). For `C[C@H](CO)N1C[C@H](C)[C@H](CN(C)C(=O)c2cccc(F)c2)Oc2ncc(-c3ccccc3)cc2C1=O`, the “activity change, negative = inhibition” value was 2.78% (inactive). With `CO[C@H]1CN(C)C(=O)c2cc(NC(=O)Nc3cc(Cl)cc(Cl)c3)ccc2OC[C@H](C)NC[C@H]1C` the “activity change, negative = inhibition” value was -12.7% (inactive). In the case of `O=C(Nc1ccccc1F)N1C[C@H]2[C@@H](c3ccccc31)[C@H](CO)N2C(=O)C1CC1`, the “activity change, negative = inhibition” value is reported as -11.4% (inactive). In the case of `Cn1cc([N+](=O)[O-])c(C(=O)Nc2cc(Oc3ccccc3)cc([N+](=O)[O-])c2)n1`, the “activity change, negative = inhibition” value is reported as 17.6% (inactive). With `O=C(CCNS(=O)(=O)c1cccc2nonc12)NC1CCCc2ccccc21` (configuration not stated) the “activity change, negative = inhibition” value was 2.12% (inactive). In the case of `CC(C)Cc1nnc(NC(=O)CSc2nc(N)cc(=O)[nH]2)s1`, the “activity change, negative = inhibition” value is reported as 4.83% (inactive). For `C[C@H](CO)N1C[C@H](C)[C@@H](CN(C)C(=O)Nc2cccc3ccccc23)Oc2c(NC(=O)Nc3ccc(C(F)(F)F)cc3)cccc2C1=O`, the “activity change, negative = inhibition” value was 3.45% (inactive). For `COC(=O)C[C@H]1CC[C@@H]2[C@@H](COc3ccc(NC(=O)Cc4cccs4)cc3C(=O)N2C)O1`, the “activity change, negative = inhibition” value was 4.16% (inactive). With `O=S(=O)(c1ccccc1F)N1CC[C@@H]2[C@H]1c1cc(-c3cccc(F)c3)ccc1N[C@@H]2CO` the “activity change, negative = inhibition” value was 2.9% (inactive). In the case of `O=C(CSc1nc2ncc(Cl)cc2[nH]1)c1c[nH]c2ccccc12`, the “activity change, negative = inhibition” value is reported as 14.2% (inactive). For `C[C@H]1CN([C@@H](C)CO)C(=O)c2cc(NC(=O)C3CCCCC3)ccc2O[C@H]1CN(C)Cc1ccc(-c2ccccc2)cc1`, the “activity change, negative = inhibition” value was 12.3% (inactive). For `CCS(=O)(=O)c1ncc(Cl)c(C(=O)Nc2ccc(S(=O)(=O)N3CCC(C)CC3)cc2)n1`, the “activity change, negative = inhibition” value was -6.19% (inactive). For `CCC(C)(C)NC(=O)C(OC(=O)c1ccco1)c1ccccc1OC` (configuration not stated), the “activity change, negative = inhibition” value was 3.17% (inactive). With `CO[C@H]1CN(C)C(=O)c2cc(NC(=O)Nc3ccc(Cl)c(Cl)c3)ccc2OC[C@@H](C)NC[C@H]1C` the “activity change, negative = inhibition” value was 6.57% (inactive). For `COc1cccc(-c2ccc3c(c2)[C@@H]2[C@@H](CCN2S(=O)(=O)c2cccc(OC)c2)[C@H](CO)N3)c1`, the “activity change, negative = inhibition” value was -8.42% (inactive). In the case of `C[C@H](CO)N1C[C@H](C)[C@H](CN(C)Cc2ccc(-c3ccccc3)cc2)Oc2ccc(NC(=O)C3CCCCC3)cc2C1=O`, the “activity change, negative = inhibition” value is reported as -3.46% [at 30 µM] (inactive). With `CC(C)(C)[S@@](=O)N1Cc2cc(C(=O)NCc3ccccc3F)nc(-c3cccc(-c4ccncc4)c3)c2[C@H]1CCO` the “activity change, negative = inhibition” value was 5.11% (inactive). In the case of `CCOc1ccccc1NC(=O)c1c(NC(=O)CCC(=O)O)sc2c1CCCCC2`, the “activity change, negative = inhibition” value is reported as 5.99% (inactive). With `CO[C@H]1CN(C)C(=O)c2cc(NC(=O)Nc3ccc(Cl)c(Cl)c3)ccc2OC[C@@H](C)NC[C@@H]1C` the “activity change, negative = inhibition” value was -5.32% (inactive). With `C[C@H](CO)N1C[C@H](C)[C@H](CN(C)C)Oc2cc(C#C[C@@H](C)O)ccc2S1(=O)=O` the “activity change, negative = inhibition” value was 2.53% (inactive). In the case of `N#C[C@@H]1[C@H](c2ccccc2C2=CCCCC2)[C@H](CO)N1S(=O)(=O)c1ccccc1`, the “activity change, negative = inhibition” value is reported as -8.31% (inactive). For `O=C(NCCS(=O)(=O)N1CCN(c2ccc(F)cc2)CC1)c1ccc(Br)o1`, the “activity change, negative = inhibition” value was -8.57% (inactive). With `COc1ccc(S(=O)(=O)N2CCCCC2c2cc(C(=O)Nc3ccc4c(c3)OCO4)no2)cc1` (configuration not stated) the “activity change, negative = inhibition” value was 1.69% (inactive). In the case of `CCOC(=O)C1=C(C)Nc2nc3ccccc3n2C1c1ccncc1` (configuration not stated), the “activity change, negative = inhibition” value is reported as -4.18% (inactive). In the case of `Cc1ccc(Nc2nnc(SCc3ccccc3)s2)cc1`, the “activity change, negative = inhibition” value is reported as 1.45% (inactive). With `CO[C@H]1CN(C)C(=O)c2cc(NC(C)=O)ccc2OC[C@@H](C)N(C(=O)CN2CCOCC2)C[C@H]1C` the “activity change, negative = inhibition” value was 1.65% (inactive). For `Cc1ccc(CS(=O)Cc2ccc(C(=O)NC3CCCC(C)C3C)o2)cc1` (configuration not stated), the “activity change, negative = inhibition” value was -3.83% (inactive).
